Assay results reported in ChEMBL document CHEMBL3988442, “University of Dundee, Small-Polar-MMV Screening Library” (2021).
“And” between values parts separate entries of the source, which are not always exact repeats. Identical values can stand only once. For some assays here: Potency and affinity values are given separately.

Legend:
Design in all cases: scale not given: direction of the effect not stated beside the values
[1] = target: Protein translocase subunit SecA (Escherichia coli (strain K12)) (UniProt P10408); experiment: Assay to Identify E. coli SecA ATPase Inhibitors; format: functional; details: 30 µM
Protein translocase subunit SecA (Escherichia coli (strain K12)), sequence (P10408 whole entry): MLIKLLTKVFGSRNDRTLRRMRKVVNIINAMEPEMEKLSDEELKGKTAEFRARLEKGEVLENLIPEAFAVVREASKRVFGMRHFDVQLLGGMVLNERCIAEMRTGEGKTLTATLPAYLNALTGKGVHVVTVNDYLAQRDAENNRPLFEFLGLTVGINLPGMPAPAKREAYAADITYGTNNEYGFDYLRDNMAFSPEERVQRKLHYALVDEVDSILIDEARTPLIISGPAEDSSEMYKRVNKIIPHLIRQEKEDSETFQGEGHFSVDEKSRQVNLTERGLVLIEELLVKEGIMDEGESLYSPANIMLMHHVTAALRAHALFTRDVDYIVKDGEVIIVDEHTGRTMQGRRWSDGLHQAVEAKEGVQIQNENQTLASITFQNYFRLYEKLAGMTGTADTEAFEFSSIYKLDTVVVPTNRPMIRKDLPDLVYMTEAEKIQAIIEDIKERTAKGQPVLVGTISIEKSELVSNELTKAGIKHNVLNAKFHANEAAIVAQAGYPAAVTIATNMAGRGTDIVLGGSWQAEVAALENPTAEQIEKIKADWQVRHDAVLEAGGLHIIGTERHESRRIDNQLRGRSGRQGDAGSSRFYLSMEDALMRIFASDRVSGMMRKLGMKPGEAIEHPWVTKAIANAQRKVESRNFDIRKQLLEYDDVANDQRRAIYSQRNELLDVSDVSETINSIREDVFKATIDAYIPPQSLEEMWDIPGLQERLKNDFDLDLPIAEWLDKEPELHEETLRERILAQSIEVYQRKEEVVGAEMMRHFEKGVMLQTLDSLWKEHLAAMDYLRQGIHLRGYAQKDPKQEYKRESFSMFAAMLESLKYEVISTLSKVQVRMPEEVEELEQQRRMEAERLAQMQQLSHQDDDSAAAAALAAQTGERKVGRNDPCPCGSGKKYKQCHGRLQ

[2] = target: T1, Ubiquitin-activating enzyme e1, putative (Leishmania donovani (strain BPK282A1)) (UniProt E9BSI1); experiment: Leishmania donovani Ubiquitin Activating Enzyme (LdE1); format: functional; details: 30 µM
T1 sequence (whole entry): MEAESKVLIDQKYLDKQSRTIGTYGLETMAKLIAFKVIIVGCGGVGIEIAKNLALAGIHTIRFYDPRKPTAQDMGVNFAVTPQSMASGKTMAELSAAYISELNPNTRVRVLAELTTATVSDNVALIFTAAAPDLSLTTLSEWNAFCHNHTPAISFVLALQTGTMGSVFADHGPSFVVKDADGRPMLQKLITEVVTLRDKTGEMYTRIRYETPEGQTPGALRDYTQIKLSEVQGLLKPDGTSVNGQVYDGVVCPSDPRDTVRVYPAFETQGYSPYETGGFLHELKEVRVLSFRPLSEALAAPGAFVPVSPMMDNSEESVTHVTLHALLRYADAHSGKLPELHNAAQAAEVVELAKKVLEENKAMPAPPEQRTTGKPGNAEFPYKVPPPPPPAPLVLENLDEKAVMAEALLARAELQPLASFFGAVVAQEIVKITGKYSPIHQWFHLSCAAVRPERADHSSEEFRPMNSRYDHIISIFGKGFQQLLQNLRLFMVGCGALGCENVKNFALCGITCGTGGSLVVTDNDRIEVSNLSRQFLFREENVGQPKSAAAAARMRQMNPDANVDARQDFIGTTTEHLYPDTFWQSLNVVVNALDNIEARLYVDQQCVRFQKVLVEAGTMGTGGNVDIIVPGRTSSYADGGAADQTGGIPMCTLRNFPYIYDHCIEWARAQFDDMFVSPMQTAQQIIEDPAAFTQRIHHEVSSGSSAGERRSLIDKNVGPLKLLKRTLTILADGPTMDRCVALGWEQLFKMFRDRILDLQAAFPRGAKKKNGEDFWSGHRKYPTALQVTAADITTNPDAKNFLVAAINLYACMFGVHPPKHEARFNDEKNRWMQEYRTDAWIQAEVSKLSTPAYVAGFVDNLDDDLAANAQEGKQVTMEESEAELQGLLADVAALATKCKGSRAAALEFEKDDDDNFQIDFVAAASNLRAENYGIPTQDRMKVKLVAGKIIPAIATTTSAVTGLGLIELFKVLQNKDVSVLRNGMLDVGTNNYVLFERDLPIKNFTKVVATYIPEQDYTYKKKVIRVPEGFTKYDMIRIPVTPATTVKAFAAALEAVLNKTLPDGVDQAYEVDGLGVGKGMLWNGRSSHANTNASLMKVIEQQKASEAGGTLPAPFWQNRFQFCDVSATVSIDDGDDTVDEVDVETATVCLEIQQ

[3] = target: Sialic acid-binding Ig-like lectin 9 (Homo sapiens) (UniProt Q9Y336); experiment: Hs-Siglec9 ALPHAscreen SOP 20170721; details: 10 µM
Sialic acid-binding Ig-like lectin 9 (Homo sapiens), sequence (Q9Y336 whole entry): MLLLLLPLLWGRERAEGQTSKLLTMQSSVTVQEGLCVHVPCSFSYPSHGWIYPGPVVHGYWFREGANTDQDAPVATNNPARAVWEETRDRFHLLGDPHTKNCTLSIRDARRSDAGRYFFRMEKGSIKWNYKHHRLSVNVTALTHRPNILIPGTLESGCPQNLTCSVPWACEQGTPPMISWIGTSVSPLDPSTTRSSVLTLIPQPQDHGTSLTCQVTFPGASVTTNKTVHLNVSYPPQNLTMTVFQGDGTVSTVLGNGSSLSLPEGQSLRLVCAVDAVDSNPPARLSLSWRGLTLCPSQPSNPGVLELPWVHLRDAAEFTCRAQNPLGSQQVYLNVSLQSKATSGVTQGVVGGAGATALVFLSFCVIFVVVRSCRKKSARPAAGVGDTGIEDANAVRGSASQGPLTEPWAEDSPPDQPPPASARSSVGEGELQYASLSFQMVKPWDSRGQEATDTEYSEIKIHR

[4] = tested on: Trypanosoma cruzi; experiment: Trypanosoma cruzi phosphomannomutase and mannose-1-phosphate guanylyltransferase assay; format: functional; details: 10 µM
[5] = target: T2, Arginase-2, mitochondrial (Homo sapiens) (UniProt P78540); experiment: in vitro enzyme assay to detect the production of urea directly proportional to the activity of Arginase II; format: functional; further: in the data most compounds retested in dose-response had high values
T2 sequence (whole entry): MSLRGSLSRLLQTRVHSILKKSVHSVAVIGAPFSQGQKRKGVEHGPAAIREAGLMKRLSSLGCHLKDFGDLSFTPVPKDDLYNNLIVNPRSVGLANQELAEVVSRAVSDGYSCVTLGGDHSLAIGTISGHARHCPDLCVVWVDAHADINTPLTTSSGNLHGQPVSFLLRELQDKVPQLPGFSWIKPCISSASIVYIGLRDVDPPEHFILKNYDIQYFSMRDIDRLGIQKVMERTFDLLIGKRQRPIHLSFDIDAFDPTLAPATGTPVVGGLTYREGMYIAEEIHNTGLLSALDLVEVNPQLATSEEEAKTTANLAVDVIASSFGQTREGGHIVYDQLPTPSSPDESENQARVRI

[6] = target: T3, Proteasome subunit beta (Trypanosoma cruzi) (UniProt O96673); experiment: Trypanosoma cruzi proteasome chymotrypsin-like activity (TcProtChymo) assay.; further: in the data most compounds retested in dose-response had high values; format: functional; details: 9.37 µM
T3 sequence (whole entry): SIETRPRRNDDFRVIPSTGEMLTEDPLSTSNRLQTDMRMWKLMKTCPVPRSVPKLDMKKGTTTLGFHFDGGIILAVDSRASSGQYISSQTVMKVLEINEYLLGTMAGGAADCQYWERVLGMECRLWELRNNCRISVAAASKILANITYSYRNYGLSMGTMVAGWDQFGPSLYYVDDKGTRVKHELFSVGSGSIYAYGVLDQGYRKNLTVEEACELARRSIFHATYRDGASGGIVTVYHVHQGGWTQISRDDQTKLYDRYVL

[7] = tested on: N/A; experiment: Trypanosoma cruzi proteasome luciferase counter-screen; format: functional; details: 9.37 µM
[8] = species on record: Homo sapiens; experiment: To identify inhibition of the IFN signalling (Jak-Stat) pathway via expression of an eGFP reporter gene under the control of an IFN-stimulated response element (ISRE) containing MxA promoter.; format: functional; details: 30 µM
[9] = target: T4, Tyrosyl-tRNA synthetase, putative (Trypanosoma cruzi (strain CL Brener)) (UniProt Q4DSP6); experiment: Trypanosoma cruzi tyrosyl tRNA synthetase (TcYRS) _High Tyrosine SOP; format: functional; details: 30 µM; further: in the data most compounds retested in dose-response had high values
T4 sequence (whole entry): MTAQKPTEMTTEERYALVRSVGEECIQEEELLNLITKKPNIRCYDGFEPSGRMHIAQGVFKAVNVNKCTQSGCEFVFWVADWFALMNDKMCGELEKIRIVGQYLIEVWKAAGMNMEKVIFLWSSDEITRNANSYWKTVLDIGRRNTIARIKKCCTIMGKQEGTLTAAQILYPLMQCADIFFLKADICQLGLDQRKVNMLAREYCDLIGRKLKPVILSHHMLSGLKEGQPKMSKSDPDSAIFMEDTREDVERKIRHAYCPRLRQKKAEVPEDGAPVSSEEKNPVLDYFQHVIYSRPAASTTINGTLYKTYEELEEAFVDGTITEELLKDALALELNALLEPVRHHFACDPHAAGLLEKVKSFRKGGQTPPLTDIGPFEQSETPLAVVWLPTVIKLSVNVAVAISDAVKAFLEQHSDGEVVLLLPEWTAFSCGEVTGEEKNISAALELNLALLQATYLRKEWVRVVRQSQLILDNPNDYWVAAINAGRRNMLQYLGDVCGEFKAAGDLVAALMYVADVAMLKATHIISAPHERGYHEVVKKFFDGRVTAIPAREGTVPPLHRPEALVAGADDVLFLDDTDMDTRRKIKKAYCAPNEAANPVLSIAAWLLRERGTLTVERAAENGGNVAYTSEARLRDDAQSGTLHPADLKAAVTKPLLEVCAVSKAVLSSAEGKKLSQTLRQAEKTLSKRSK

[10] = target: T4, Tyrosyl-tRNA synthetase, putative (Trypanosoma cruzi (strain CL Brener)); experiment: Trypanosoma cruzi tyrosyl tRNA synthetase (TcYRS) SOP; format: functional; details: 30 µM
[11] = target: Chromo domain-containing protein 1 (Saccharomyces cerevisiae (strain ATCC 204508 / S288c) (Baker's yeast)) (UniProt P32657); experiment: ScCHD-1 Enzyme Inhibition Assay; format: functional; details: 30 µM; further: in the data most compounds retested in dose-response had high values
Chromo domain-containing protein 1 (Saccharomyces cerevisiae (strain ATCC 204508 / S288c) (Baker's yeast)), sequence (P32657 whole entry, the tested form may be a part): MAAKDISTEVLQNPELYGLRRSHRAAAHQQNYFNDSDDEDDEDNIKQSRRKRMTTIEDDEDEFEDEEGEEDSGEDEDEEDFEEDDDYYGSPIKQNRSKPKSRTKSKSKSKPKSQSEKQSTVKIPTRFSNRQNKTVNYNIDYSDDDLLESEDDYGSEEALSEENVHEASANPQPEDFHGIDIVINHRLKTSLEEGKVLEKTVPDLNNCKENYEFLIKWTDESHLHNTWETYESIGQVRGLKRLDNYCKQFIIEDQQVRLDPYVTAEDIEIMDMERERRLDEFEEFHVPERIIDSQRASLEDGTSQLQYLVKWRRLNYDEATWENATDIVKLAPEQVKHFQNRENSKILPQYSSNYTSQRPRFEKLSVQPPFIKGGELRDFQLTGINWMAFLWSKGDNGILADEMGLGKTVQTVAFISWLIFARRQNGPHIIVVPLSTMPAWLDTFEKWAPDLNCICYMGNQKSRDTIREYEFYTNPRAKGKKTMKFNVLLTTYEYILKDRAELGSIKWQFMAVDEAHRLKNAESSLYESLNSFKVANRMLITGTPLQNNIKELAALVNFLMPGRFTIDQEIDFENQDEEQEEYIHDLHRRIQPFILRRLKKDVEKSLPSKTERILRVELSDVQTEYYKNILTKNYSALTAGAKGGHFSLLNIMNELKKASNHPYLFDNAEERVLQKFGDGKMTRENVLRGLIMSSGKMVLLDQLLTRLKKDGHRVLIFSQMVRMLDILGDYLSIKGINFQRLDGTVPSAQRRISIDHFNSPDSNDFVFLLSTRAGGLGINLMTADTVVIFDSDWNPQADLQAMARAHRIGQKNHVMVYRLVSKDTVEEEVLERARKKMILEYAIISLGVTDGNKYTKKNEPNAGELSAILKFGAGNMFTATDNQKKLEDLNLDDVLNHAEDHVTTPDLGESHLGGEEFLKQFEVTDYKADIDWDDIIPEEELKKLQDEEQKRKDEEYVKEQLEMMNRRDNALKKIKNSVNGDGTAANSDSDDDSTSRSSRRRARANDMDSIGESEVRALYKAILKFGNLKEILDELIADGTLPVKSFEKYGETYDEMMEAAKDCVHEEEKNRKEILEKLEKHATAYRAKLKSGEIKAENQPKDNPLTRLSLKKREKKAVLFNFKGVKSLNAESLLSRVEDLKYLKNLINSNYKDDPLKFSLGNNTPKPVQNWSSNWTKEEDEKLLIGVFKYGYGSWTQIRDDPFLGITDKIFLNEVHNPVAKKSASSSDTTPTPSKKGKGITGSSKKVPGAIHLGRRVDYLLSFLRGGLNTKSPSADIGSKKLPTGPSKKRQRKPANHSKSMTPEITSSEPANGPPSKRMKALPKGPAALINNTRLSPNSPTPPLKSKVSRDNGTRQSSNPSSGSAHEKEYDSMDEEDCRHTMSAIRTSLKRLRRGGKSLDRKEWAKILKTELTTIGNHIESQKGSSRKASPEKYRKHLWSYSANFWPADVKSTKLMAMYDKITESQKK

[12] = target: AMP-activated protein kinase, AMPK (Homo sapiens) (UniProt P54646+O43741+P54619+Q9UGJ0+Q9Y478+Q13131+Q9UGI9); experiment: AMP-dependent Kinase enzyme assay. An in vitro enzyme assay that detects ADP turnover that is directly proportional to AMPK activity. This uses naive AMPK that is activated during the assay with MK-8722; format: functional; details: 30 µM

Cn1ccc(C(=O)NCc2cccc(CN3CCCC3)c2)cc1=O
Percent Effect [1]: -1.76% | Percent Effect [2]: 20.8% | Percent Effect [3]: 0.574% | Percent Effect [4]: 2.05% | Percent Effect ([5]; 33.3 µM): -6.35% | Percent Effect [6]: 19.2% and 18.4% and 34% | Percent Effect [7]: 12% and 8.64% | Percent Effect [8]: -14.3% | Percent Effect [9]: 11.8% | Percent Effect [10]: 30.6% | Percent Effect [11]: -13%

COc1cccc(-c2nc(CNCCn3cccn3)cs2)c1
Percent Effect [1]: -0.562% | Percent Effect [2]: -2.56% | Percent Effect [3]: -1.83% | Percent Effect [4]: -5.54% | Percent Effect ([5]; 33.3 µM): 2.46% | Percent Effect [6]: 59.5% and 60.9% and 43.9% | Percent Effect [7]: 31.8% and 30.9% | Percent Effect [8]: 37.8% | Percent Effect [9]: 4.31% | Percent Effect [10]: 6.02% | Percent Effect [11]: 1.48%

Cc1ccc(NC(=O)C2=CN=S=N2)cc1
Percent Effect [1]: 1.26% | Percent Effect [2]: 17.3% | Percent Effect [3]: -13.9% | Percent Effect [4]: 3.94% | Percent Effect ([5]; 33.3 µM): 0% | Percent Effect [6]: 84.2% and 80.5% and 69% | Percent Effect [7]: 45.6% and 45.1% | Percent Effect [8]: 21.4% | Percent Effect [9]: 4.23% | Percent Effect [10]: 10% | Percent Effect [11]: -20.4%

Cc1nc(C)n(CC2CCCN2Cc2nc(N)c3ccccc3n2)n1 (centres undefined)
Percent Effect [1]: -1.49% | Percent Effect [2]: 21.3% | Percent Effect [3]: -3.38% | Percent Effect [4]: 3.81% | Percent Effect ([5]; 33.3 µM): -3.1% | Percent Effect [6]: 16.4% and 18.4% and 30.6% | Percent Effect [7]: 8.36% and 7.38% | Percent Effect [8]: 8.71% | Percent Effect [9]: 6.84% | Percent Effect [10]: 15.4% | Percent Effect [11]: -17.8%

Cc1ccc(N2CC[C@H]3O[C@@H](C(=O)NCc4ccco4)CC[C@H]32)nn1
Percent Effect [1]: -3.84% | Percent Effect [2]: 11.7% | Percent Effect [3]: -7.1% | Percent Effect [4]: 0.487% | Percent Effect ([5]; 33.3 µM): 4.05% | Percent Effect [6]: 34.9% and 42.6% and 44.7% | Percent Effect [7]: 17.7% and 15.6% | Percent Effect [8]: 2.02% | Percent Effect [9]: 12.1% | Percent Effect [10]: 12.8% | Percent Effect [11]: -1.01%

Cn1nc2c(cc1=O)CN(Cc1nc(-c3cccs3)no1)CC2
Percent Effect [1]: -4.37% | Percent Effect [2]: 5.33% | Percent Effect [3]: 3.65% | Percent Effect [4]: 1.61% | Percent Effect ([5]; 33.3 µM): -1.77% | Percent Effect [6]: 13.7% | Percent Effect [8]: 12.3% | Percent Effect [9]: -0.526% | Percent Effect [10]: 2.56% | Percent Effect [11]: -8.34%

CS(=O)(=O)N1CCN(C(=O)Cn2ccc3c(Cl)cccc32)CC1
Percent Effect [1]: -4.17% | Percent Effect [2]: -2.7% | Percent Effect [3]: -2.63% | Percent Effect [4]: -7.08% | Percent Effect ([5]; 30 µM): 5.95% | Percent Effect ([5]; 33.3 µM): -3.15% | Percent Effect [6]: 18.1% | Percent Effect [8]: 4.83% | Percent Effect [9]: 2.66% | Percent Effect [10]: 2.44% | Percent Effect [11]: -0.985%

COc1cccc2c1OCC(C(=O)N(C)CCCc1cnn(C)c1)C2 (centres undefined)
Percent Effect [1]: -3.02% | Percent Effect [2]: 0% | Percent Effect [12]: -14.1% | Percent Effect [3]: -2.21% | Percent Effect [4]: -6.27% | Percent Effect ([5]; 33.3 µM): 3.64% | Percent Effect [6]: 4.79% | Percent Effect [8]: 12.6% | Percent Effect [9]: 0% | Percent Effect [10]: 7.5% | Percent Effect [11]: -4.59%

Cc1cccnc1C(=O)N1CCCCC1c1[nH]ncc1S(C)(=O)=O (centres undefined)
Percent Effect [1]: -3.04% | Percent Effect [2]: 6.67% | Percent Effect [3]: 0.367% | Percent Effect [4]: -1.97% | Percent Effect ([5]; 33.3 µM): 6.64% | Percent Effect [6]: 4.76% | Percent Effect [8]: 0.716% | Percent Effect [9]: 7.41% | Percent Effect [10]: 7.5% | Percent Effect [11]: -19.6%

COc1ccc(-c2ccnc3c2C(=O)CCC3)cc1
Percent Effect [1]: 0.627% | Percent Effect [2]: 22.7% | Percent Effect [3]: -8.36% | Percent Effect [4]: 0.789% | Percent Effect ([5]; 33.3 µM): 0.885% | Percent Effect [6]: 78.1% and 77.9% and 84.4% | Percent Effect [7]: 54.8% and 45.5% | Percent Effect [8]: 22.2% | Percent Effect [9]: 2.12% | Percent Effect [10]: 7.5% | Percent Effect [11]: -22.2%

Cc1ccc(C)c(C(C(=O)O)N2CCCN(Cc3ccccn3)CC2)c1 (centres undefined)
Percent Effect [1]: -6.39% | Percent Effect [2]: 5.41% | Percent Effect [3]: 1.19% | Percent Effect [4]: -2.23% | Percent Effect ([5]; 30 µM): 0.54% | Percent Effect ([5]; 33.3 µM): 4.54% | Percent Effect [6]: 16.3% | Percent Effect [8]: 23.2% | Percent Effect [9]: 6.92% | Percent Effect [10]: 14.6% | Percent Effect [11]: -4.84%
